Assay results reported in PubChem BioAssay (NCATS).
Values without a mark were called inactive. Results filed as inconclusive are left out. Calls of active or inactive are those of the source. Unless noted, calls follow the shape of the dose curve; as a rule, active = well fitted curve in the direction sought with a large enough effect; inconclusive = small, poorly fitted or top-dose-only effect, or another doubt; inactive = no such curve, though single readings can be large; an effect the other way counts as inactive or inconclusive.

Columns and labels:
[1] = molecular target: Lysosomal acid glucosylceramidase (Homo sapiens) (UniProt P04062); assay: Glucocerebrosidase-p2 (AID 348; in the data active = potency below about 10 µM; also: potency is read from the fitted curve at half-maximal effect); conditions: purified GBA, blue fluorogenic substrate, 40 min
How it was run: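 Compounds titrated from 0.6 nM upwards against 0.2 nM enzyme in pH 5.9 citric acid/KH2PO4, taurocholate, tween-20; blue fluorogenic substrate 80 uM, 40 min room temperature, stopped and read Ex 365/Em 440 for AC50.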

[2] = AP1 Signaling Pathway (AID 357; active = well fitted curve in either direction with a large enough effect, not every such curve was filed as active;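 also: ME-180 reporter cells stimulated with EGF at its EC50 level; % is scaled to controls: 0 for no effect and ±100 for the full control effect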); conditions: ME-180 AP-1-bla reporter, EGF-induced, beta-lactamase ratio, 5 h; at 7.69 µM (top of the series) unless noted
How it was run: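 AP-1-bla ME-180 cells, Opti-MEM + 0.5% dialyzed FBS, plated overnight 37 °C. Cpd titration + EC50 EGF, 5 h 37 °C. CCF4 2.5 h RT; ex 405, em 460/530 ratio → %activity, AC50.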

[3] = molecular target: Cytochrome P450 1A2 (Homo sapiens) (UniProt P05177); assay: p450-cyp1a2 (AID 410; calls by dose curve; also: potency is read from the fitted curve at half-maximal effect); conditions: recombinant CYP1A2, luciferin-ME demethylation, luminescence; series mostly up to 57 µM
How it was run: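 20nM CYP1A2 with 100uM Luciferin-ME (at Km) in 100mM KPO4; compound preincubated 10 min, NADPH regeneration added, 60 min at room temperature. Luciferin quantified by luminescence after detection reagent; normalized to 57 uM furafylline.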

[4] = Stat Signaling Pathway (AID 446; active = well fitted curve in either direction with a large enough effect, not every such curve was filed as active;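 also: ME-180 cervical cancer cells given 40 pM IL-6 alongside compound; SIE-controlled beta-lactamase reporter measured as 460/530 nm FRET emission ratio; % is scaled to controls: 0 for no effect and ±100 for the full control effect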); conditions: ME-180 SIE beta-lactamase reporter, IL-6 stimulated, 5 h; at 7.69 µM (top of the series) unless noted
How it was run: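 Screening format detects activators and inhibitors alike: ME-180 SIE-bla cells stimulated at 40 pM IL-6 for 5 hrs with compound, then dual-emission beta-lactamase read at 405 nm excitation.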

[5] = molecular target: Glucocorticoid receptor (Homo sapiens) (UniProt P04150); assay: GR-GFP Redistribution (AID 450;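 active = compounds whose dose series gives a full or clear partial fitted curve of increased nuclear translocation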; also: potency is read from the fitted curve at half-maximal effect); conditions: U2OS GR-GFP nuclear translocation, laser cytometry, 2 h
[6] = molecular target: Glucocorticoid receptor (Homo sapiens) (UniProt P04150); assay: GR-EFC Redistribution (AID 451; calls by dose curve; also: potency is read from the fitted curve at half-maximal effect); conditions: CHO-K1 GR-EFC translocation, beta-gal luminescence, 2 h
How it was run: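 Translocation of GR-ED fusion to nuclear EA restores b-gal, read by luminescence after 1 h room-temperature detection. Engineered CHO-K1 biosensor cells, 1,000/well, exposed 2 h at 37 C to titrations up to 46 uM final.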

[7] = molecular target: Mitogen-activated protein kinase 10 (Mus musculus) (UniProt Q61831); assay: JNK3 AlphaScreen Assay (AID 530; active = well fitted curve in either direction with a large enough effect, not every such curve was filed as active;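 also: kinase came from lysate of stimulated human HepG2 cells; signal reports phosphorylation of biotinylated GST-cJun 1-79 at Ser73 with 10 µM ATP; % is scaled to controls: 0 for no effect and ±100 for the full control effect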); conditions: JNK3 lysate, c-Jun phosphorylation; series mostly up to 57.1 µM
How it was run: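 Compound titrations were preincubated 15 minutes at room temperature with substrate, antibody and pre-activated JNK3-containing HepG2 lysate. Reactions were started with 10 uM ATP and stopped with EDTA-containing bead buffer for AlphaScreen detection.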

[8] = molecular target: 3',5'-cyclic-AMP phosphodiesterase 4B (Homo sapiens) (UniProt Q07343); assay: qHTS Assay for Inhibitors of PDE-IV (AID 607; active = well fitted activation curve with a large enough effect in the main read-out, with a control signal flat, not every such curve was filed as active; also: % of control where 0% means no effect); conditions: HEK293 ACTOne CNG channel cells, membrane potential fluorescence; series mostly up to 22.9 µM
How it was run: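 The readout is membrane depolarisation from a cAMP-sensing CNG channel, detected with a potential dye at ex 535/em 590. Cells were HEK293-derived (endogenous PDE-IV) at 1000 cells/well, titrated up to 22.9 uM final.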

[9] = molecular target: Dual specificity protein kinase CLK4 (Homo sapiens) (UniProt Q9HAZ1); assay: qHTS Assay for Inhibitors of CDC-like Kinase 4 (Kinase-Glo Assay) (AID 1770); conditions: recombinant Clk4, Kinase-Glo ATP depletion luminescence; series mostly up to 66.7 µM; also: nearly all actives have a fitted effect of over 65% in size; also: potency is read from the fitted curve at half-maximal effect
How it was run: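 Substrate mix (RS peptide 100 uM, ATP 1 uM) dispensed, compound pinned in, then Clk4 added to 25 nM final. Incubated 4.5 h at RT; Kinase-Glo reagent added, luminescence read after 5 min.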

[10] = molecular target: Dual specificity protein kinase CLK4 (Homo sapiens) (UniProt Q9HAZ1); assay: qHTS Assay for Inhibitors of CDC-like Kinase 4 (ADP-Glo Assay) (AID 1771); conditions: recombinant CLK4, ADP-Glo luminescence; series mostly up to 80 µM; also: nearly all actives have a fitted effect of over 70% in size; also: potency is read from the fitted curve at half-maximal effect
How it was run: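 25 nM Clk4 with 100 uM RS repeat peptide and 1 uM ATP (final) in buffer with 2 mM MgCl2, 0.5 mM EGTA, 2.5 mM DTT, 0.01% Triton X-100; 1 h at room temperature; ADP-Glo luminescence for ADP formed.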

[11] = molecular target: Dual specificity protein kinase CLK4 (Homo sapiens) (UniProt Q9HAZ1); assay: qHTS Assay for Inhibitors of CDC-like Kinase 4 (ADP-FP Assay) (AID 1795); conditions: Transcreener ADP fluorescence polarization; series mostly up to 50 µM; also: nearly all actives have a fitted effect of over 60% in size; also: potency is read from the fitted curve at half-maximal effect
How it was run: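 Clk4 6.25 nM; RS peptide 100 uM; ATP 1 uM; 25 mM Tris pH 7.5, 10 mM MgCl2; 1 h reaction. ADP detected via antibody/orange tracer FP displacement; TG003 positive control.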

[12] = molecular target: Ubiquitin carboxyl-terminal hydrolase 1 (Homo sapiens) (UniProt O94782); assay: Inhibitors of USP1/UAF1: Pilot qHTS (AID 504865); conditions: purified USP1/UAF1, Ub-rhodamine cleavage fluorescence; series mostly up to 54.9 µM; also: nearly all actives have a fitted effect of over 35% in size; also: potency is read from the fitted curve at half-maximal effect
How it was run: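 In 50mM HEPES pH 7.8 containing 0.5mM EDTA, 1mM TCEP, 0.1 mg/ml BSA and 0.01% Tween-20, 1nM USP1/UAF1 is exposed to compound for 15 min, then Ub-Rho (150nM final) is added and fluorescence is read over time.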

[13] = Primary qHTS for small molecule stabilizers of the endoplasmic reticulum resident proteome: Secreted ER Calcium Modulated Protein (SERCaMP) assay (AID 1508630); conditions: SH-SY5Y GLuc-SERCaMP (Gaussia luciferase released on ER calcium loss) secretion, thapsigargin, luminescence; series mostly up to 38.4 µM; also: % is scaled to controls: 0 for no effect and ±100 for the full control effect
How it was run: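 GLuc-SERCaMP-expressing SH-SY5Y cells, pretreated 16 h with compound, are challenged with thapsigargin to empty ER calcium stores; after 4 h, coelenterazine is added directly to the medium and luminescence is imaged.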

[14] = NFAT Signaling Pathway (AID 444; active = well fitted curve in either direction with a large enough effect, not every such curve was filed as active); conditions: Jurkat NFAT-bla M1, carbachol, beta-lactamase ratio, 5 h; at 7.69 µM (top of the series) unless noted
How it was run: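 Read-out: CCF4 FRET ratio (460 nm/530 nm) after 1 h RT dye loading, used for %activity and AC50 from titration series. Cells: Jurkat NFAT-β-lactamase/M1 line, treated with compound plus 1 uM carbachol for 5 h, 37 °C.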

[15] = molecular target: Cytochrome P450 2C19 (Homo sapiens) (UniProt P33261); assay: qHTS Assay for Inhibitors and Substrates of Cytochrome P450 2C19 (AID 899); conditions: recombinant CYP2C19, luciferin-H EGE luminescence; series mostly up to 57.1 µM; also: potency is read from the fitted curve at half-maximal effect; nearly all actives have a fitted effect of over 60% in size
How it was run: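 5nM enzyme + 10uM Luciferin-H EGE (=KM), 50mM KPO4; cpd pin-transferred, 10 min 37C; NADPH regen, 60 min 37C; stopped w/ luciferin detection reagent, 20 min; luminescence. Normalized to 57uM ketoconazole (AC100).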

[16] = molecular target: Cytochrome P450 3A4 (Homo sapiens) (UniProt P08684); assay: qHTS Assay for Inhibitors and Substrates of Cytochrome P450 3A4 (AID 884); conditions: recombinant CYP3A4, Luciferin-PPXE luminescence; series mostly up to 57.1 µM; also: nearly all actives have a fitted effect of over 50% in size; also: potency is read from the fitted curve at half-maximal effect
How it was run: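 20 nM human CYP3A4 with 25 uM Luciferin-PPXE (at KM) in 200 mM KPO4, preincubated 10 min with compound; NADPH regeneration started a 60 min RT reaction. Luciferin detected by luminescence, normalized to 57 uM ketoconazole as full inhibition.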

[17] = qHTS Assay for Identification of Small Molecule Agonists for Hypoxia Response Element Signaling Pathway (AID 914; active = well fitted activation curve with a large enough effect in the signal ratio, with a control signal flat, not every such curve was filed as active; the % refers to the signal ratio; also: potency is read from the fitted curve at half-maximal effect); conditions: ME-180 (cervical carcinoma) HRE-bla reporter, beta-lactamase ratio, CoCl2, 17 h; activation: active compounds read high
How it was run: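 Cells were plated overnight, pin-dosed with compound in a titration series, co-stimulated with EC50 CoCl2 and incubated 17 hours at 37 degrees Celsius. CCF4 substrate was then loaded, and AC50 values came from the 460nm/530nm ratio.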

[18] = molecular target: Cytochrome P450 2C9 (Homo sapiens) (UniProt P11712); assay: qHTS Assay for Inhibitors and Substrates of Cytochrome P450 2C9 (AID 883); conditions: recombinant CYP2C9, luciferin-H luminescence, 60 min; series mostly up to 57.1 µM; also: % is scaled to controls: 0 for no effect and ±100 for the full control effect; nearly all actives have a fitted effect of over 60% in size
How it was run: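 Inhibition of CYP2C9 is scored as loss of luminescence, with 57uM sulphaphenazole defining 100% inhibition. Substrate Luciferin-H is used at 100uM, equal to its KM; enzyme at 10nM in 25mM KPO4, 60 min at 37C with NADPH regeneration.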

[19] = molecular target: Cytochrome P450 3A4 (Homo sapiens) (UniProt P08684); assay: qHTS Assay for Activators of Cytochrome P450 3A4 (AID 885); conditions: recombinant CYP3A4, Luciferin-PPXE luminescence, 60 min; series mostly up to 57.1 µM; also: nearly all actives have a fitted effect of over 65% in size
How it was run: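 Steps: enzyme/substrate mix dispensed; compound added, 10 min RT; NADPH regeneration solution added, 60 min RT; luciferin detection buffer stops reaction; 20 min later luminescence measured.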

Chain of 3',5'-cyclic-AMP phosphodiesterase 4B (Homo sapiens) (Q07343 whole entry, looked up): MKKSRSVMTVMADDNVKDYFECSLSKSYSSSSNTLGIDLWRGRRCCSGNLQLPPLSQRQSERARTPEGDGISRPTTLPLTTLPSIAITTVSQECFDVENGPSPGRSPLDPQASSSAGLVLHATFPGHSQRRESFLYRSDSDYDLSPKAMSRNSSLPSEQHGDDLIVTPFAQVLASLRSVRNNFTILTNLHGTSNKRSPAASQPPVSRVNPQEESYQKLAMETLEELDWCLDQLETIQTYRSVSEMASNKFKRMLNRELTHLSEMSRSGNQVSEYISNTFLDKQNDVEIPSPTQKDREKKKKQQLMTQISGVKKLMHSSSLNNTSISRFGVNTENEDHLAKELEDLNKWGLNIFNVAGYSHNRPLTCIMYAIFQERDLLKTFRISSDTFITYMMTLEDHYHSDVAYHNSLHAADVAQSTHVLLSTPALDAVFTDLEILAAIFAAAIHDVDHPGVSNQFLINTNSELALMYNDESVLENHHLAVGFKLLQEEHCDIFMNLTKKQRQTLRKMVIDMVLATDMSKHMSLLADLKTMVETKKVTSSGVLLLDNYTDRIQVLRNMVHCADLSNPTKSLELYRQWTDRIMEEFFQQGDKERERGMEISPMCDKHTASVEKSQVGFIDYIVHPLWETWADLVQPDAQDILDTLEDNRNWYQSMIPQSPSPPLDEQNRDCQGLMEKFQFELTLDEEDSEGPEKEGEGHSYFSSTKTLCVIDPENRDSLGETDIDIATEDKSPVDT
Chain of Ubiquitin carboxyl-terminal hydrolase 1 (Homo sapiens) (O94782 whole entry, looked up): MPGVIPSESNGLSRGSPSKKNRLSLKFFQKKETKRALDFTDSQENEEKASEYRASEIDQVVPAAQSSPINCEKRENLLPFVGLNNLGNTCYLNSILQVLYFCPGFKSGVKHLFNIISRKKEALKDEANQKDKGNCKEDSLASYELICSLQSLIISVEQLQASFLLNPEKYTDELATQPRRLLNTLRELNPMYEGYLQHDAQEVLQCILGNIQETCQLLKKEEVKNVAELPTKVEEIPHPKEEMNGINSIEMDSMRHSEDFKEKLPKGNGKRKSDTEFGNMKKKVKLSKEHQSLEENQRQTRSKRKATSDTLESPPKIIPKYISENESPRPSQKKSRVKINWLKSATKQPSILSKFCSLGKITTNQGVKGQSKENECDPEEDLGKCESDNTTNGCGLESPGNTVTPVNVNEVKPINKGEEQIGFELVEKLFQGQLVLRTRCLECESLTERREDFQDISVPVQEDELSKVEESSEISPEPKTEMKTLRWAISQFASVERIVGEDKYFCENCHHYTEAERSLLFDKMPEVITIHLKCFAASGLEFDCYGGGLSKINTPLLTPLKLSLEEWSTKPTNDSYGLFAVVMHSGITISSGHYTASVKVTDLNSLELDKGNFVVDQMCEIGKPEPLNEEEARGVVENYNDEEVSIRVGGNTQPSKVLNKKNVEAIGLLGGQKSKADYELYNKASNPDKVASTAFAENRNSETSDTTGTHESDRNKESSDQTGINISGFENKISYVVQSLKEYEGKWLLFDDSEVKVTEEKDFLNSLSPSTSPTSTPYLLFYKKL
Chain of Cytochrome P450 1A2 (Homo sapiens) (P05177 whole entry, looked up): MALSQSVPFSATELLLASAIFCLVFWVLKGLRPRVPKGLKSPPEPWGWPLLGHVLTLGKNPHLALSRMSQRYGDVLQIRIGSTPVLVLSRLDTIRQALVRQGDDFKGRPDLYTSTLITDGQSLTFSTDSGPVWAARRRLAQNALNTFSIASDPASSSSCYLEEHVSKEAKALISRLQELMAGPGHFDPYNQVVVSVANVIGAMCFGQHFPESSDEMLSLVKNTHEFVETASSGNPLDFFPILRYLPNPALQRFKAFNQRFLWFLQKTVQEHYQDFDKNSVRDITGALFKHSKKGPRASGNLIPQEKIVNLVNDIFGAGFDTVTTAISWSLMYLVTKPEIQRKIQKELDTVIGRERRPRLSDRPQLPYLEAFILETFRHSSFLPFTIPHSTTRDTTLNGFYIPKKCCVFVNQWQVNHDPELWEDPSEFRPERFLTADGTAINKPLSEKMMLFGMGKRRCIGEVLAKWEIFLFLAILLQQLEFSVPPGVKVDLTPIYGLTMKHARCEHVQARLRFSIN
Chain of Cytochrome P450 3A4 (Homo sapiens) (P08684 whole entry, looked up): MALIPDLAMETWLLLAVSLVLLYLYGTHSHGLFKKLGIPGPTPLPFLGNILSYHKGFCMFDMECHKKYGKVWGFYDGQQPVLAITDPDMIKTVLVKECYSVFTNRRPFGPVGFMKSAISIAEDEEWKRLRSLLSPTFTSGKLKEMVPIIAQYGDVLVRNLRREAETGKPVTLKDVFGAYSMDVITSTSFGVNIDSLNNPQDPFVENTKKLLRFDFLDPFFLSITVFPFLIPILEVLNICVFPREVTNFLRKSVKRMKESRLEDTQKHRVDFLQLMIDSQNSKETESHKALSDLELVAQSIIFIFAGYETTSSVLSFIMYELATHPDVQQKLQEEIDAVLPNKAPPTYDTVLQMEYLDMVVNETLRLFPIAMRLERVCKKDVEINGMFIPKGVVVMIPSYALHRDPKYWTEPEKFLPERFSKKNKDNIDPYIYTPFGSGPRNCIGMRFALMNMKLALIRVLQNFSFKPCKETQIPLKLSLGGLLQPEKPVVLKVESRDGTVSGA
Chain of Dual specificity protein kinase CLK4 (Homo sapiens) (Q9HAZ1 whole entry, looked up): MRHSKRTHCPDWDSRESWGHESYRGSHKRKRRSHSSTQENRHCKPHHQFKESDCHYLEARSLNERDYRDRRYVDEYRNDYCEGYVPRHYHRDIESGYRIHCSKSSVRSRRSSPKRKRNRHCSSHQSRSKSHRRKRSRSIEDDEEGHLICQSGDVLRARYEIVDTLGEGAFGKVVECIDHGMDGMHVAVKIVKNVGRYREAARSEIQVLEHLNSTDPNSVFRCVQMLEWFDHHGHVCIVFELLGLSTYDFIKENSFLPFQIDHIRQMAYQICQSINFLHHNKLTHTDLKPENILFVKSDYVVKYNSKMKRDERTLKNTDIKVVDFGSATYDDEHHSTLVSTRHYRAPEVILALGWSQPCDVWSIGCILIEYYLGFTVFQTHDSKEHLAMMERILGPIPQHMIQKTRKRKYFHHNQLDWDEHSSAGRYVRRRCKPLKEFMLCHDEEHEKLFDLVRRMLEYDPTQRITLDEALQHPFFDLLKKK
Chain of Glucocorticoid receptor (Homo sapiens) (P04150 whole entry, looked up, the tested form may be a part): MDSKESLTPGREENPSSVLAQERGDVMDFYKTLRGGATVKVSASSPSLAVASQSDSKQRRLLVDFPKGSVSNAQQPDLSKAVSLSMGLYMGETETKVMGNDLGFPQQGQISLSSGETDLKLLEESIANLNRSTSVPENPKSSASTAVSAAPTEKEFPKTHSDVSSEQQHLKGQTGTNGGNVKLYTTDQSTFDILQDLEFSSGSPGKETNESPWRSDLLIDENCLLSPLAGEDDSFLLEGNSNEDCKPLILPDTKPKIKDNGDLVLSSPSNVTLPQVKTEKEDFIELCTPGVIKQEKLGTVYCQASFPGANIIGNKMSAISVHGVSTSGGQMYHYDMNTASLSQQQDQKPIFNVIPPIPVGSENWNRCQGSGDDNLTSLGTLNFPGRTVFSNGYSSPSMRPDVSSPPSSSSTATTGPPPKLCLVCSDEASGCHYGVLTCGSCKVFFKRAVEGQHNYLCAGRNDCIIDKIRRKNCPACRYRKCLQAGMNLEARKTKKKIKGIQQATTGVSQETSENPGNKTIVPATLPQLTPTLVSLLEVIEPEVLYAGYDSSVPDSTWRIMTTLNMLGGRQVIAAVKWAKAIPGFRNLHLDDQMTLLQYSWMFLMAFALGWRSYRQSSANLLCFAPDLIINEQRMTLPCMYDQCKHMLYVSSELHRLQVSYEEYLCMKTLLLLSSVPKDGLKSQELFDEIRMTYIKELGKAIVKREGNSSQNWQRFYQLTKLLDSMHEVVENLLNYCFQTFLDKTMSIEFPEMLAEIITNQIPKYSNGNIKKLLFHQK
Chain of Lysosomal acid glucosylceramidase (Homo sapiens) (P04062 whole entry, looked up): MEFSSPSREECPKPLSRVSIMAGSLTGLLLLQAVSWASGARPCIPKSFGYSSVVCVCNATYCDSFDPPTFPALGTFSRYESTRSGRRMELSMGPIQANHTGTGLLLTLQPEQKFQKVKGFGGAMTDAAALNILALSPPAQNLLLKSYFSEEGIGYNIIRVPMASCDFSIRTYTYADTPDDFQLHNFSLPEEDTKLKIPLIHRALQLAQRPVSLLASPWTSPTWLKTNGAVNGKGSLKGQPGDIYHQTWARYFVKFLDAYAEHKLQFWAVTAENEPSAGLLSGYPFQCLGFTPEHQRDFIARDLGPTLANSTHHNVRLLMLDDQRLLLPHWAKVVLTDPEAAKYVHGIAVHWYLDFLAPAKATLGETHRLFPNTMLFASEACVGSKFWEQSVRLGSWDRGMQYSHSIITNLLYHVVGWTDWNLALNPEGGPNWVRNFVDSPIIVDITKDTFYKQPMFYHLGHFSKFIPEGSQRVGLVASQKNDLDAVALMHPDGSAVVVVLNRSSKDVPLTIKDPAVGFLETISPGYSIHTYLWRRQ
Chain of Cytochrome P450 2C19 (Homo sapiens) (P33261 whole entry, looked up): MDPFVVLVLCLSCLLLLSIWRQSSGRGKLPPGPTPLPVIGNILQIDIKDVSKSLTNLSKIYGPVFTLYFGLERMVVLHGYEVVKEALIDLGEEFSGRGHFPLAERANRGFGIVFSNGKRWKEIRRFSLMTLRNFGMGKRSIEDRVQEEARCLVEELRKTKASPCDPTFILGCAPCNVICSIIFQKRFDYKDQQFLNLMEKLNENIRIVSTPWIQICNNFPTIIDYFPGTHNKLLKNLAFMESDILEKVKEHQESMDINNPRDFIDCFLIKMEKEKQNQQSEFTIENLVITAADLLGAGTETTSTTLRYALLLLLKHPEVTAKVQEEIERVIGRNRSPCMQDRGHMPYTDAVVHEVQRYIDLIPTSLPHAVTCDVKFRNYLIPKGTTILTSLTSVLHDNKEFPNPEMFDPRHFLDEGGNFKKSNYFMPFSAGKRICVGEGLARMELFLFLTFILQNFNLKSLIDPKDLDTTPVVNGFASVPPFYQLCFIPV

| SMILES | Potency [1] | activity change, negative = inhibition [2] | Potency [3] | activity, negative = inhibition [4] | Potency [5] | Potency [6] | Potency [7] | Potency [8] | Potency [9] | Potency [10] | Potency [11] | Potency [12] | outcome [13] | activity change, negative = inhibition [14] | Potency [15] | Potency [16] | Potency [17] | activity change, negative = inhibition [18] | Potency [19] |
| --- | --- | --- | --- | --- | --- | --- | --- | --- | --- | --- | --- | --- | --- | --- | --- | --- | --- | --- | --- |
| COc1cccc(Nc2ncc3nc(-c4cccs4)c(=O)n(Cc4cccs4)c3n2)c1 | > 11.4 µM | -19.6% | 2 µM (active) | -4.04% | > 9.22 µM | > 46 µM | inactive | inactive | inactive | inactive | inactive | 20 µM (active) | inactive |  |  |  |  |  |  |
| CN(Cc1ccco1)c1ccnc(-c2ccccc2C(F)(F)F)n1 | > 11.4 µM | 2.94% | 2.51 µM (active) | -4.79% | > 46 µM | > 46 µM | inactive | inactive | inactive | inactive | inactive |  | inactive | -8.64% | 7.94 µM (active) |  |  |  |  |
| CN(C)c1ncc2nc(-c3ccc(Cl)cc3)c(=O)n(Cc3ccc(F)cc3)c2n1 | > 11.4 µM | 115% [activator] (active) | 5.01 µM (active) |  | > 9.22 µM | > 46 µM |  | inactive | inactive | inactive | inactive |  | inactive | 137% [activator] (active) |  | inactive | 1.26 µM (active) |  |  |
| CN(C)c1ncc2nc(-c3cccs3)c(=O)n(CCc3ccccc3)c2n1 | > 11.4 µM | 14.4% | 5.01 µM (active) |  | > 9.22 µM | > 46 µM |  | inactive | inactive | inactive | inactive | inactive | inactive | 9.39% |  |  |  |  |  |
| CS(=O)(=O)Nc1cccc(-c2cc(NCc3cccs3)ncn2)c1 | > 11.4 µM | -14.7% | 6.31 µM (active) | -1.82% |  | > 46 µM | inactive | inactive | 10 µM (active) | 12.6 µM (active) | 12.6 µM (active) | inactive | inactive | -3.98% |  |  |  | 35.3% [at 2.29 µM] | inactive |
| COc1ncc2nc(-c3cccs3)c(=O)n(Cc3ccc(F)cc3)c2n1 | > 11.4 µM | 22.6% | 3.16 µM (active) |  | > 9.22 µM | > 46 µM | inactive | inactive | inactive | inactive | inactive | inactive | inactive | 8.73% |  | 3.16 µM (active) |  |  | inactive |
